# About 7,900 targets were measured; listed, in parts, are those with a hit and a random draw of the rest. About 0.6% of all pairs of compound and target were hits. Values without a mark were called inactive.
# Compound: CC1=C(C(CC(=O)N1)C2=CC=C(C=C2)C(F)(F)F)C(=O)NC3=C(C=C4C(=C3)C=NN4)F
# Experiment: log2 fold change, soluble protein after heating vs DMSO (PISA); higher = thermal stabilisation; K562 cells, 10 uM, 30 min; active = over 0.2 and 3.5 SD of the protein, either way, in both replicates (recomputed)
# Procedure, shortened: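 Quantification of soluble protein used TMTpro 16plex LC-MS/MS, with channel sums equalised. Samples were the supernatant after 21,000xg for 90 min of pooled aliquots from K562 cells (2×10^6 cells/mL) treated with 10 μM compound for 30 min, heated for 3 min over 48°C-58°C, and extracted in PBS with 0.5% NP-40 at 4°C. Values, from duplicates, describe thermal stability against control samples on a log2 fold-change scale.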
# UniProt Q12888, sequence (Q12888 whole entry, looked up): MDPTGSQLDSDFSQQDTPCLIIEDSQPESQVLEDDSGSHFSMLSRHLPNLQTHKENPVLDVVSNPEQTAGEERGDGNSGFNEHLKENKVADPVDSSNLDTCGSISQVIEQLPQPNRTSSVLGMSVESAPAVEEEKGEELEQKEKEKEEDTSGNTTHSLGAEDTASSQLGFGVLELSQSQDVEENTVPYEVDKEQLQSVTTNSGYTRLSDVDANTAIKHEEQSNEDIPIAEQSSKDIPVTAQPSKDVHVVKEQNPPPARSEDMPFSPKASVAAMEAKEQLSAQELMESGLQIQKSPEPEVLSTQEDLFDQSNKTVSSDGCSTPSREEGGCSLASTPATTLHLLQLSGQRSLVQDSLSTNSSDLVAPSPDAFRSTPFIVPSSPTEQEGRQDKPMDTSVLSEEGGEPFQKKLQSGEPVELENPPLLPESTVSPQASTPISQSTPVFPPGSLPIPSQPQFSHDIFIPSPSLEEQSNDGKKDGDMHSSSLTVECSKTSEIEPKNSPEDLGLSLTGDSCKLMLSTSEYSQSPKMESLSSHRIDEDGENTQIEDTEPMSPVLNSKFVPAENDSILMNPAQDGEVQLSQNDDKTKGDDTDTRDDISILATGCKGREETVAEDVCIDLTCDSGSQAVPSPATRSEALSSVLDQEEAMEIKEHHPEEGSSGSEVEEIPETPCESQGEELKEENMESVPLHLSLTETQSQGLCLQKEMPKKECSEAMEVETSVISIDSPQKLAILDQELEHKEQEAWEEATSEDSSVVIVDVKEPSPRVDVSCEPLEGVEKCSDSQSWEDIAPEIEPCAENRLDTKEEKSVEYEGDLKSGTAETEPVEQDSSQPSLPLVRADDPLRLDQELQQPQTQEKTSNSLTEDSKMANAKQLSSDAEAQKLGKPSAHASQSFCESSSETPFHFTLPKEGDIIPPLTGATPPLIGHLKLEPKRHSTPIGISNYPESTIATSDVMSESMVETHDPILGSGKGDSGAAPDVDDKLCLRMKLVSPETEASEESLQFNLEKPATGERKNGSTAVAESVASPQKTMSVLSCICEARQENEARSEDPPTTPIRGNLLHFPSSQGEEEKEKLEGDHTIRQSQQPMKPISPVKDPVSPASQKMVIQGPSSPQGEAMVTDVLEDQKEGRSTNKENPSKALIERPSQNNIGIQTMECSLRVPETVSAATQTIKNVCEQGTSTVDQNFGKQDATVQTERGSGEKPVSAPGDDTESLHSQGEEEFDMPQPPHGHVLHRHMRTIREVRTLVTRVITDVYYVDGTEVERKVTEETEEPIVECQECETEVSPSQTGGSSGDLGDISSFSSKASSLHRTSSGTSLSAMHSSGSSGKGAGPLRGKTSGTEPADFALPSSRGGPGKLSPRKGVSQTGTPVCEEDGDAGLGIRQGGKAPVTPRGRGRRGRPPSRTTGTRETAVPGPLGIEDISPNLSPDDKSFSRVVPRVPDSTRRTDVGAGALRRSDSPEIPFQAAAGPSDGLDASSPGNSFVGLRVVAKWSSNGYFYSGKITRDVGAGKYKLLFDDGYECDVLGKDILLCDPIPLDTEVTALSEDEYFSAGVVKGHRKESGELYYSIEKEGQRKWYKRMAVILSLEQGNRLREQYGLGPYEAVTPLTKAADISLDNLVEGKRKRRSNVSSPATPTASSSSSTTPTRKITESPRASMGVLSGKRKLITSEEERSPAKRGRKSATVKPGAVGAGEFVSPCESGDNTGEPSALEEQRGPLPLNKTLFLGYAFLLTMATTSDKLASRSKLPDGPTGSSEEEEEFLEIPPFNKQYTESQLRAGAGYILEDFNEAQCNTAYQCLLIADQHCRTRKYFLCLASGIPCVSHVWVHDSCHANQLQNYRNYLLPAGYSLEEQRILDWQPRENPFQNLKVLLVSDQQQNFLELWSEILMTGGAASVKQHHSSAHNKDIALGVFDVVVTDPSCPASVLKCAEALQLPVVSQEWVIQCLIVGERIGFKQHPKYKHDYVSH
# UniProt Q8TBZ6, sequence (Q8TBZ6 whole entry, looked up): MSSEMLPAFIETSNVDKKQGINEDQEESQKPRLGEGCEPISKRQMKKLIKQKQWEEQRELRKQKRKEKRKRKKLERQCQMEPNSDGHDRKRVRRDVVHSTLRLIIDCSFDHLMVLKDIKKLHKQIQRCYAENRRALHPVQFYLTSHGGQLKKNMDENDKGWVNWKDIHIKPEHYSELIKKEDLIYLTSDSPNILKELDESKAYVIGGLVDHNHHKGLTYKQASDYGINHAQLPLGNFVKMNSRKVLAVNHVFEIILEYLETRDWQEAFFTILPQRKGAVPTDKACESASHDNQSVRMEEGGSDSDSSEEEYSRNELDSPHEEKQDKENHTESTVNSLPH
# UniProt P30291, sequence (P30291 whole entry, looked up): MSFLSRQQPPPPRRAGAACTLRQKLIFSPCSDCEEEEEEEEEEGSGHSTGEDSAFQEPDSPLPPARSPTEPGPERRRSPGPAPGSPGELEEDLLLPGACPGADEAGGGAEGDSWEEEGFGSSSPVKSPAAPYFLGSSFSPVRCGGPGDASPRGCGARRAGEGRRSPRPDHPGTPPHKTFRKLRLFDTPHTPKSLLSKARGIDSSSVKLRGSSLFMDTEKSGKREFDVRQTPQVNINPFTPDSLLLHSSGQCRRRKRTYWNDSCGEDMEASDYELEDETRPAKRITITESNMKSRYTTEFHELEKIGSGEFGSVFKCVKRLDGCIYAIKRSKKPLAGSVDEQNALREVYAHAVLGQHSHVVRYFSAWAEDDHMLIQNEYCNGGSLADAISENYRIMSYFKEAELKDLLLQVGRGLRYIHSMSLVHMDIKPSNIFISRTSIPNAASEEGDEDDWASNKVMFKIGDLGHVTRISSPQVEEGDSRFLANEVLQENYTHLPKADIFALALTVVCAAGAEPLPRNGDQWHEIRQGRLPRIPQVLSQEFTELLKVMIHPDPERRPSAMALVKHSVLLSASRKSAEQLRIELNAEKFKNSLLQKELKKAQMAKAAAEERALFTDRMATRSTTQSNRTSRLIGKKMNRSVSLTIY
# UniProt O75674, sequence (O75674 whole entry, looked up): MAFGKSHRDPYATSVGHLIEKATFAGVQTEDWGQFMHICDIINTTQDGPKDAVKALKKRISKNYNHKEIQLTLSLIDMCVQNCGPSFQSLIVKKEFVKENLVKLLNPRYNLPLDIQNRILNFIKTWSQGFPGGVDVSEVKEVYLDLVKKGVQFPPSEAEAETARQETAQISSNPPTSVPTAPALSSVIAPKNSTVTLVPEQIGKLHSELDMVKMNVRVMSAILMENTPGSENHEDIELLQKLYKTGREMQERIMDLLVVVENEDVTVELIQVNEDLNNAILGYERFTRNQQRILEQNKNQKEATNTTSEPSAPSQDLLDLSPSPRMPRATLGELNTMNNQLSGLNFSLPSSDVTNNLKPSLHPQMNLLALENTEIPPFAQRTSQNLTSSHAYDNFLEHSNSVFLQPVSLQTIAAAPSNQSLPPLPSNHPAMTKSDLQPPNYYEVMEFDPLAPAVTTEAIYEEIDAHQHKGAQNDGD
# UniProt Q8NEZ2, sequence (Q8NEZ2 whole entry, looked up): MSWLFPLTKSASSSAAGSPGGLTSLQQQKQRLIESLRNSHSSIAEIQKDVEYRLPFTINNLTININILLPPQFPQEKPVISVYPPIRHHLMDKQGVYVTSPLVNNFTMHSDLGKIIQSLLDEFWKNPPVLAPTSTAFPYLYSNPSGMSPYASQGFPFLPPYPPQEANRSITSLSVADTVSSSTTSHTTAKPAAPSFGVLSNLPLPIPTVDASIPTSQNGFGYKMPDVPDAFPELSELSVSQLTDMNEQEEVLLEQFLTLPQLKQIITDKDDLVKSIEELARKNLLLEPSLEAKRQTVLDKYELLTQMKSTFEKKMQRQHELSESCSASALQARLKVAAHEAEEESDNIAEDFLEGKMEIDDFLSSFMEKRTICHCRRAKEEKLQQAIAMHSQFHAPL
# UniProt Q14157, sequence (Q14157 whole entry, looked up): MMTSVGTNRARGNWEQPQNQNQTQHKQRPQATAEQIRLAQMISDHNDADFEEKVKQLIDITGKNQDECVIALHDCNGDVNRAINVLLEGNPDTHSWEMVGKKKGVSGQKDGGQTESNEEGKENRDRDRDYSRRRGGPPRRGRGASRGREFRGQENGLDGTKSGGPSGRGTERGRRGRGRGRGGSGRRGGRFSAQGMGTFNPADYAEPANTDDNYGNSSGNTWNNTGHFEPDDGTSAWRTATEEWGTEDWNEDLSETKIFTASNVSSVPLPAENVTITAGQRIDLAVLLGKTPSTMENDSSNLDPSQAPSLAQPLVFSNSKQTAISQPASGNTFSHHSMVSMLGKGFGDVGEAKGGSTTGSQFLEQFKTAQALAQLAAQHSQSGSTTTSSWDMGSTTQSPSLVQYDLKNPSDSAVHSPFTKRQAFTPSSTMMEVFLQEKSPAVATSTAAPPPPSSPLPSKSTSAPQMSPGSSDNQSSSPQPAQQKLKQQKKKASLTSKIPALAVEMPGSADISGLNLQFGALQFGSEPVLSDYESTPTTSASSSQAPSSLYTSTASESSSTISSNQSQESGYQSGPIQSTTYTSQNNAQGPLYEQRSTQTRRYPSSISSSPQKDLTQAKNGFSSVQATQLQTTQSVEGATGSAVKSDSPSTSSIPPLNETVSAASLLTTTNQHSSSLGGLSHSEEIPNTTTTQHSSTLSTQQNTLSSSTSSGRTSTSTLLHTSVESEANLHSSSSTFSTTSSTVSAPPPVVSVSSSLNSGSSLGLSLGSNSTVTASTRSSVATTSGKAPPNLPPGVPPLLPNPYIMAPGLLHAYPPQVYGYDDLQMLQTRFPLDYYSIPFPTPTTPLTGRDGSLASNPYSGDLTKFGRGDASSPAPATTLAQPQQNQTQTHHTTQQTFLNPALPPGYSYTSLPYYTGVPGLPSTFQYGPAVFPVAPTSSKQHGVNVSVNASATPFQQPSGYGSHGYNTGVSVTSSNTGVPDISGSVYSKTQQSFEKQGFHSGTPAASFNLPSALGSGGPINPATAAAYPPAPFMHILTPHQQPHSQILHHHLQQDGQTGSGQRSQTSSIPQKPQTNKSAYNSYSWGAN
# UniProt P61960, sequence (P61960 whole entry, looked up): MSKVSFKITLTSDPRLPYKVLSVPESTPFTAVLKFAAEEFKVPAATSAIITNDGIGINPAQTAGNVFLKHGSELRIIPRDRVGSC
row,Target,log2 fold change
1,TMEM223 (UniProt A0PJW6),-0.087
2,USP25 isoform 3 (UniProt Q9UHP3),0.043
3,VPS41 (UniProt P49754),0.003
4,WDR47 (UniProt O94967),0.024
5,TMEM128 (UniProt Q5BJH2),0.001
6,WDR41 (UniProt Q9HAD4),0.127
7,TMEM9 (UniProt Q9P0T7),0.067
8,VPS51 (UniProt Q9UID3),0.033
9,TYW1 (UniProt Q9NV66),-0.074
10,TUBAL3 (UniProt A6NHL2),0.11
11,TOM1L1 (UniProt O75674),0.006
12,TPR (UniProt P12270),-0.045
13,TP53BP1 isoform 2 (UniProt Q12888),0.003
14,TRAPPC2L (UniProt Q9UL33),0.062
15,U2AF1 isoform 2 (UniProt Q01081),-0.062
16,TMEM9B (UniProt Q9NQ34),0.027
17,VPS37A (UniProt Q8NEZ2),-0.047
18,WEE1 (UniProt P30291),0.05
19,TNFAIP8 isoform 4 (UniProt O95379),-0.001

row,Target,log2 fold change
1,UBAP2L isoform 5 (UniProt Q14157),0.009
2,WDR43 (UniProt Q15061),0.009
3,UFD1 isoform 1 (UniProt Q92890),-0.016
4,TRAPPC6B (UniProt Q86SZ2),0.004
5,UCHL5 isoform 3 (UniProt Q9Y5K5),0.068
6,XPOT (UniProt O43592),0.001
7,TMEM208 (UniProt Q9BTX3),-0.016
8,UFM1 (UniProt P61960),-0.057
9,UQCR10 (UniProt Q9UDW1),-0.008
10,USP7 (UniProt Q93009),0
11,WDR46 (UniProt O15213),0.033
12,TTI2 (UniProt Q6NXR4),-0.044
13,XPO1 (UniProt O14980),-0.001
14,TRMT10A (UniProt Q8TBZ6),0.02
15,TMEM87B (UniProt Q96K49),0.057
16,VPS13B (UniProt Q7Z7G8),0.03
17,VPS33A (UniProt Q96AX1),0.035
18,VWA3B isoform 6 (UniProt Q502W6),0.257

# — the supplement of paper PMC10849652
